Bioassay records deposited in PubChem by National Center for Advancing Translational Sciences (NCATS).
TDP43 rescue: TDP-43 toxicity inhibition in yeast. TDP-43 expressing yeast growth rescue, BacTiter-Glo, 24 h. Potency, µM (top dose mostly 46.1 µM), most hits filed as activators. actives 1.8% (n = 410,000); further: nearly all actives have a fitted effect of over 50% in size
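Growth rescue of TDP-43-toxic yeast measured as ATP luminescence (BacTiter-Glo). Cells grown to mid-log in raffinose, induced in galactose at OD600=0.02, exposed to compound 24 hr at 30 deg C.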
Abeta rescue: A-beta toxicity reversal in yeast; actives 0.063% (n = 410,000); Potency, µM (highest dose often 46.1 µM), most hits filed as activators; yeast expressing A-beta42, growth rescue, OD600, 48 h; response scale: 0% DMSO, 100% iron-clioquinol control; AID 1347071; further: nearly all actives have a fitted effect of over 55% in size
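Growth rescue measured by 600 nm absorbance after 48 h yeast culture at 30 C with compound. Values normalized between DMSO and an equimolar ferric chloride plus clioquinol control.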
aSyn rescue: rescues yeast growth from alpha-synuclein toxicity | Potency, µM (highest dose often 46.1 µM), usual class: activators | Yeast expressing alpha-synuclein, growth rescue, BacTiter-Glo, 24 h | actives 0.14% (n = 370,000); further: nearly all actives have a fitted effect of over 65% in size
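Readout is rescue of growth in alpha-synuclein-expressing yeast, so inhibitors of toxicity appear as activators. Growth after 24 hr at 30 deg C in galactose medium is quantified by luminescence.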
FUS yeast rescue: rescues growth of FUS-expressing yeast; S. cerevisiae FUS-expressing, growth rescue, OD600, 24 h; AID 1347120; actives 0.24% (n = 390,000); Potency, µM (highest dose often 76.6 µM), most hits filed as activators; further: nearly all actives have a fitted effect of over 55% in size
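Yeast FUS proteinopathy model; galactose-induced FUS (2%), starting OD 0.005. Cpds in dilution series, 24hr, 30C, 99% humidity. Abs 600 nm growth. Pos ctrl CP55940 (top 92uM final); neg ctrl DMSO.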
Large screens that a line does not name were inactive. Rows were chosen to be rich in hits. Some 2.1% of all compounds tested hit in one or more screens of this group. The call rests on the fitted dose curve; in most records, active means well fitted curve in the direction sought with a large enough effect; inconclusive means small, poorly fitted or top-dose-only effect, or another doubt; inactive means no such curve, though single readings can be large; an effect the other way counts as inactive or inconclusive.

CCC(C)(C)n1nnnc1C(c1cc2cc(C)cc(C)c2[nH]c1=O)N1CCN(Cc2ccc3c(c2)OCO3)CC1 (stereo unspecified)	none (no result: FUS yeast rescue)
CCOc1cc2c(cc1/C=C/C(=O)O)OC(C)C2 (stereo unspecified)	TDP43 rescue 22.4µM
CC(C)C(=O)N1CCN(c2ccc([N+](=O)[O-])c(NC(C)c3ccccc3)c2)CC1 (stereo unspecified)	TDP43 rescue 20µM, FUS yeast rescue inconclusive
C1=C(c2ccccc2)Nc2ncnn2C1c1ccccc1 (stereo unspecified)	TDP43 rescue 20µM
O=S(=O)(O)c1cnccc1Nc1cccc(C(F)(F)F)c1	none
Cc1nnc2n1CCCCC2	none
Cc1ccsc1C(=O)OCC(=O)Nc1c(C)n(C)n(-c2ccccc2)c1=O	none (no result: FUS yeast rescue)
COc1cccc(C2c3[nH]c4ccccc4c3C[C@H]3C(=O)N(c4ccccc4C(=O)N4CCC(C(=O)O)CC4)C(=O)N23)c1 (stereo partly specified)	FUS yeast rescue 28µM
COc1ccc(Cl)cc1NC(=O)COC(=O)C1CC1	Abeta rescue inconclusive
Cc1ccccc1-c1ccc(CN2C(C(C)C)C(=O)N(Cc3cn(CCC4OCCO4)nn3)CCS2(=O)=O)cc1 (stereo unspecified)	TDP43 rescue inconclusive, aSyn rescue inconclusive, FUS yeast rescue 10µM
Cc1ccc(CNC(=O)COC(=O)Cn2nc(C)c([N+](=O)[O-])c2C)cc1	none
CCOC(=O)C1CCN(C(=O)c2cccc(N3C(=O)NC4CC3(C)Oc3ccc(C)cc34)c2)CC1 (stereo unspecified)	none
Brc1ccc(-c2nc(-c3ccncc3)no2)o1	TDP43 rescue 13µM
COc1ccc(NC(=O)c2cc(-c3cc(F)ccc3OC)n[nH]2)cc1OC	TDP43 rescue 35.5µM
CC1CCN(C2=NN3C(=N)/C(=C\c4ccc(OC(=O)c5ccco5)cc4)C(=O)N=C3S2)CC1	TDP43 rescue inconclusive
O=C1NC(=O)C2(CCc3ccccc32)N1 (stereo unspecified)	none
Oc1ccc(/C=N/Nc2ncnc3c2ncn3Cc2ccccc2)cc1O	FUS yeast rescue inconclusive
CCc1c(C)sc(NC(=O)CC#N)c1C#N	FUS yeast rescue 10µM
OC(c1ccc(F)c(F)c1)c1nc(-c2ccc(Cl)cc2)cs1 (stereo unspecified)	TDP43 rescue inconclusive, aSyn rescue inconclusive
Cc1cc2c([nH]c3ccccc32)c2c1OC(C)(C)C=C2	TDP43 rescue 28µM
COc1cccc(CNC(=O)CCC2CCCN(C(=O)c3cc4ccccc4o3)C2)c1 (stereo unspecified)	none
Cc1cc(Cl)ccc1-c1nc(NCc2ccccc2)nc2ccsc12	TDP43 rescue inconclusive
CCc1ccccc1NC(=O)c1cnn(-c2ccccc2)c1C	TDP43 rescue 14µM
COc1ccc(OC)c(CNC(=O)c2cc3c(Cl)nc4ccccc4c3s2)c1	FUS yeast rescue inconclusive (no result: aSyn rescue)
CCn1c2ccccc2c2cc(NC(=O)CSc3nnc(-c4cccc(OC)c4)n3N)ccc21	none
COc1cccc(NC(=S)NC(=O)c2cncc(Br)c2)c1	TDP43 rescue 12.6µM, Abeta rescue inconclusive
Cc1ccc(S(=O)(=O)NCCCCCC(=O)N(C)C)cc1	none
CC(C)(Cc1cc(CC(C)(C)C(=O)O)cc(C(C)(C)C)c1)C(=O)O	TDP43 rescue 35.5µM
CC(C)(C)c1ccc(OCCC(=O)OCC(=O)NC2CCCCC2)cc1	TDP43 rescue 35µM
O=c1c(Cl)cc(Cl)nn1-c1ccccc1	TDP43 rescue 25µM (no result: FUS yeast rescue)
O=C(Nc1nc2n(n1)C(c1ccccc1)C=C(c1ccccc1)N2)c1ccc(Cl)c([N+](=O)[O-])c1 (stereo unspecified)	none (no result: aSyn rescue)
O=c1c(Cl)c(Cl)cnn1Cc1ccc(F)cc1	TDP43 rescue 20µM
COc1ccc(-c2csc(Nc3cc(C)ccn3)n2)cc1OC	TDP43 rescue 14µM
CCc1cc2c(SC(C)C(=O)NC3CCCC3)ncnc2s1 (stereo unspecified)	TDP43 rescue 35.5µM
CC(=O)Nc1ccc(-c2csc(Nc3cc(C)ccn3)n2)cc1	TDP43 rescue 16µM
C=C1C(=O)O[C@H]2[C@H]1[C@H](OC(=O)/C(C)=C\C)C[C@]1(CO1)[C@@H]1[C@H](OC(C)=O)C=C(C)[C@]21O	none (no result: FUS yeast rescue)
Oc1ccc(Cc2ccccc2Cl)c(O)c1	TDP43 rescue 12.6µM
O=C1c2ccccc2NC(c2ccc(-c3ccc(F)cc3)o2)N1O (stereo unspecified)	none (no result: TDP43 rescue, aSyn rescue)
O=C(c1n[nH]c2ccccc12)N1CCCCC1	none
O=C(CSc1nc2ccc([N+](=O)[O-])cc2s1)NCC1CCCO1 (stereo unspecified)	none
N#Cc1ccccc1OCC(=O)Nc1nc(-c2ccccn2)cs1	TDP43 rescue 25µM, Abeta rescue inconclusive, aSyn rescue inconclusive
CCCNS(=O)(=O)c1ccc(OCC(=O)N2CCC(C(=O)OCC)CC2)cc1	none
CCc1cc(C(=O)Nc2ccc(C)cc2Br)cs1	TDP43 rescue 13µM
Cc1[nH]c2ccccc2c1C(c1ccccc1)c1ccc(Cl)s1 (stereo unspecified)	TDP43 rescue 35.5µM, Abeta rescue inconclusive (no result: aSyn rescue)
CCOC(=O)c1cnc(NCc2ccccc2)nc1C	TDP43 rescue 7.08µM (no result: aSyn rescue)
CN1C(=O)/C(=N\OC(=O)c2ccccc2Cl)c2ccccc21	TDP43 rescue 17.8µM
Fc1cccc(Cl)c1CSc1nnc(-c2ccncc2)o1	TDP43 rescue 13µM
COc1ccc(C(=O)COC(=O)CNC(=O)c2ccc(C)s2)c(OC)c1	none
O=C1c2ccccc2C(=O)N1CCc1ccccc1	TDP43 rescue 11µM
CCN1CCN(c2nc3c(c(=O)[nH]c(=O)n3C)n2Cc2ccccc2)CC1	none
CCn1ncc([N+](=O)[O-])c1C(=O)n1nc(C)cc1C	none
CCNC(=O)C1(C)CCCN(C(=O)COCc2ccccc2)C1 (stereo unspecified)	none
CC(C)(C)c1ccc(OCCNC(=S)Nc2ccccc2)cc1	TDP43 rescue 13µM
C[C@H]1CN([C@@H](C)CO)C(=O)CCCn2nncc2CO[C@@H]1CN(C)Cc1ccc(-c2ccccc2)cc1	TDP43 rescue inconclusive
Cc1c(C(=O)N2CCN(c3cccc(Cl)c3)CC2)cccc1[N+](=O)[O-]	TDP43 rescue 22µM, Abeta rescue inconclusive
CCSc1nnc(NC(=O)CSc2nccn2-c2cccc(C)c2C)s1	TDP43 rescue 15.8µM
Cc1cc(NC(=O)C(C)SCC(=O)OCC(=O)N(Cc2ccccc2)C(C)(C)C)no1 (stereo unspecified)	none
Cc1cc(=O)[nH]c(N2CCCNCC2)n1	none
O=C(CN1CCCc2ccccc21)NCCc1ccc(Cl)cc1	TDP43 rescue 14µM
O=C(OCC(=O)c1ccc[nH]1)c1ccc(Cl)nc1	none
NC(=S)N/N=C/c1ccc(-c2ccccc2)o1	TDP43 rescue 11.2µM, Abeta rescue inconclusive
O=C(Oc1cccc(NC(=O)c2ccccc2Cl)c1)c1ccc([N+](=O)[O-])cc1	TDP43 rescue 13µM
